Pf Dd2 inh: blocks in vitro growth of P. falciparum Dd2; P. falciparum Dd2 growth, SYBR Green, 72 h; Potency, µM (titrated, usually from 28.9 µM), usual class: inhibitors; 120,000 tested, 4.3% active; AID 1347417; active = well fitted inhibition curve with a large enough effect; also: nearly all actives have a fitted effect of over 65% in size
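Readout: SYBR Green fluorescence, 485 nm excitation, 535 nm emission, after ~16 h lysis at 37C. Before that, Dd2-infected red cells (2.5% hematocrit) grew 72 h with compound, 29 uM top final concentration.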
Hits are given with their value; i = inactive; ! = not active in a repeat; [ ] = another dose, or the depositor's remark. The entries come from a sample that favours hits as a whole.

SMILES	Pf Dd2 inh
CCN(CC)Cc1nc(C2(O)CCN(CCC(C)C)CC2)cs1	16µM
COc1ccc(CCNC(=O)CN2C(=O)C(c3ccccc3)=NC23CCCCC3)cc1OC	i
Cc1ccc(-c2cccc(CN3CCCC(c4nc5ccc(C)cc5c(=O)[nH]4)C3)c2)c(C)c1 (stereo not drawn)	7.9µM!
CC1(c2cccnc2)N(Cc2ccccc2)C(=O)OC12CCN(C(=O)Cc1ccc3c(c1)OCO3)CC2 (stereo not drawn)	i
CCC1=C(c2ccc(C)cc2)S(=O)(=O)N=C1N1CCC(C(=O)NCCc2ccc(Cl)cc2)CC1	8.91µM
C=CCc1ccccc1OCCN(C)Cc1ncnn1CC	i
CCc1nnc(NC(=O)C2CC(=O)N(c3n[nH]c4ccccc34)C2)s1 (stereo not drawn)	i
Cc1ccc(Cl)cc1NC(=O)C1CCN(c2nnc(C)c3c(C)n(-c4ccccc4)nc23)CC1	i
CN1CCc2c([nH]c3ccccc23)C12CCN(S(=O)(=O)c1cccnc1)CC2	4.47µM
Cn1ncc(N2CCC(C(=O)Nc3ccccc3)C2)cc1=O (stereo not drawn)	i
COCC(=O)N[C@H]1CC[C@]2(C)CC[C@@H]3[C@H](OC(=O)[C@H]3C)[C@H]2[C@@H]1C	i
O=C(NC1CCCCC1)N1CCC(c2nnc3n2CCNC3)CC1	i
O=C(NCCn1cccc1-c1nc(-c2ccc3c(c2)OCO3)no1)c1ccc2c(c1)OCO2	13µM
CCN1c2cc(C(=O)NCc3ccc(F)cc3Cl)ccc2C(=O)N2CCCCCC21 (stereo not drawn)	i
CCOc1ccc(-c2oc3ccccc3c(=O)c2O)cc1OCC	10µM
CCN1CCC(N2CC(Oc3cccc(C(=O)NCC4CC4)c3)C2)CC1	i
c1ccc(-c2nc(CC3CCCNC3)no2)nc1 (stereo not drawn)	i
c1ccc(-c2ccc3ncc(Nc4ncccn4)n3n2)cc1	i
COc1ccccc1N1CCN(C(=O)c2ccc(Nc3nc4ccccc4n4nnnc34)cc2)CC1	10µM
COc1ccccc1C(=O)N[C@H]1[C@H](O)[C@H](O)C[C@@H]1c1ccc(C(F)(F)F)cc1	i
CNC(=O)c1ccc(Cn2ccn3nc4c(c3c2=O)CCCC4)cc1	i
Cc1ccccc1-c1nc2cnccn2c1NCCC(=O)NC1CCCCC1	i
CC(=O)c1ccc(NC(=O)O[C@@H]2CO[C@H]3[C@@H]2OC[C@@H]3n2nnnc2-c2ccc(CN3CCOCC3)cc2)cc1	i
CCOc1ccccc1NC(=O)N1C[C@H](Oc2cccnc2)C[C@@H]1C(=O)N1CCOCC1	i
Cc1ccc(C2CCN(C(=O)c3cnn(-c4ccc(C)cc4)c3C3CCN(C(=O)OC(C)(C)C)CC3)C2)cc1 (stereo not drawn)	i
SMILES	Pf Dd2 inh
CCC(=O)NCCC1CCN(C(=O)Nc2ccc(C)c(F)c2)CC1	i
CNC(=O)[C@@H]1CN(S(=O)(=O)c2ccc3c(c2)CCC3)C[C@H]1c1n[nH]c(C)n1	i
O=C(NCC1CN(C(=O)Cc2ccc(OC(F)(F)F)cc2)CC12CN(c1ccccc1)C2)Nc1ccccc1 (stereo not drawn)	i
COc1ccc(Cn2c(C3CCN(C(=O)c4ccc(OC)cc4)CC3)n[nH]c2=O)cc1	i
CCC(CC)C(=O)N1CCC(Oc2nccnc2N(C)C)C1 (stereo not drawn)	i
Clc1cccc(Nc2cnc3ccc(N4CCOCC4)nn23)c1	i
CCOC(=O)c1ccc(NC(=O)Cn2cccc2-c2nc(-c3ccc(OC)c(F)c3)no2)cc1	i
COc1cccc(N2C(=O)NC(=NC3CCCCC3)C23CCN(Cc2ccccc2)CC3)c1	i
O=C(Cn1cccc1-c1nc(-c2ccccc2)no1)NC1CCCCC1	i
Fc1ccccc1-c1noc(NCCc2ccc(Cl)cc2)n1	i
CCOc1ccc(CNC(=O)c2nn(-c3ccc(OC)cc3)c(=O)c3c2c2ccccc2n3C)cc1	i
COc1ccc(C(=O)N2CCC(N3C(=O)C4(CCCC4)C3c3ccccc3)CC2)cc1 (stereo not drawn)	i
Cc1cc(Cl)ccc1S(=O)(=O)NCCn1c(C)cnc1C1CCC1	6.3µM
CCC(CC)C(=O)NC[C@@H]1C=C(C)[C@H](Cc2nc3ccc(C(=O)OC)cc3[nH]2)C[C@H]1C(C)C	i
Cc1ccc(-c2nnc(Nc3cccc(Cl)c3)c3ccccc23)cc1S(=O)(=O)N1CCN(C)CC1	i
CC(=O)N1CC[C@H](c2nc3ccc(C(F)(F)F)cc3[nH]2)C1	i
COCCOC1CCOC2(CCN(C(=O)Nc3ccccc3F)CC2)C1 (stereo not drawn)	13µM
COc1ccc(CC(=O)NC2CCCc3c2[nH]c2ccccc32)cc1OC (stereo not drawn)	i
COc1ccc2nc(C[C@@H]3C[C@@H](C(C)C)[C@H](CN4C(=O)C(C)=C(C)C4=O)C=C3C)[nH]c2c1	i
Cc1cc(-c2ccc(C)c(S(=O)(=O)N3CCCC(C)C3)c2)on1 (stereo not drawn)	i
O=C(O)c1ccc(CC2CCN(C(=O)c3cccc(-n4cccn4)c3)C2)cc1 (stereo not drawn)	i
COc1cccc(NC(=O)CSc2nc3c([nH]c4ccccc43)c(=O)n2-c2cc(C)cc(C)c2)c1	8.9µM
COc1ccc(-c2noc(-c3cccn3CC(=O)Nc3ccc(N(C)C)cc3)n2)cc1F	i
CN(C)c1nccnc1OC1CCN(C(=O)CCC(=O)c2ccc(F)cc2)C1 (stereo not drawn)	5.6µM
CN1CCC(C(=O)N2Cc3ccccc3CC3(CCN(Cc4ccccn4)C3)C2)CC1 (stereo not drawn)	i
SMILES	Pf Dd2 inh
COc1ccc(CN2CCNc3cnc(Nc4cccnc4)cc3C2)cc1O	i
CN1CCN(c2nc3c(S(=O)(=O)c4ccc(Cl)cc4)nnn3c3ccsc23)CC1	10µM
O=C(NCCn1cccc1-c1nc(-c2ccc3c(c2)OCO3)no1)c1ccc(F)cc1	i
CC(C)CCNc1nc(Nc2ccccc2)c2cnn(C)c2n1	10µM
Cc1ccc(CSc2nc3cc(C(=O)NC4CCCC4)ccc3c(=O)n2Cc2ccccc2)cc1	i
Cc1noc(C)c1-c1nccc2c(=O)cc(-c3cccnc3)oc12	i
O=C1NCCCCCN(C(=O)c2ccc3ccccc3n2)[C@H]2CCC[C@@H]12	i
Cc1ccc(N2CCN(C(=O)c3ccc4c(c3)N(C)C3CCCCN3C4=O)CC2)cc1 (stereo not drawn)	i
COc1ccccc1OCCNC(=O)CCC1CCN(C(=O)c2ccccc2F)CC1	i
COc1cccc(S(=O)(=O)NCC2Cn3cccc3C(=O)N2C)c1 (stereo not drawn)	i
COc1cc2nc(SCC(=O)Nc3cccc(C)c3)n3nc(CCn4c(C)nc5ccccc54)nc3c2cc1OC	2.24µM
CCCCN(C)CC(O)Cn1cc(/C=C/C(=O)c2ccc(OCC)cc2)c2ccccc21 (stereo not drawn)	3.5µM
O=[S+]([O-])(c1cccs1)N1CC(Oc2ccc3c(c2)OCO3)C1	i
CC(C)(C)C(=O)N[C@H]1C[C@@H](Cc2cc(COc3ccccc3)on2)C1(C)C	i
Cc1cc(/C=C(\C#N)C(=O)Nc2ccccc2)c(C)n1-c1ccc(F)cc1	i
CNC(=O)[C@H]1C[C@H](Oc2ccccc2)CN1C(=O)Nc1cccc(F)c1	i
COc1ccc(-c2nc3n(n2)C(c2ccccc2)C(C(=O)Nc2cccnc2)=C(C)N3)cc1 (stereo not drawn)	i
Cc1cn2nc(C(=O)Nc3cccc(F)c3C)cc2c(N2CCCC2)n1	i
O=C(N[C@@H]1CCOC[C@H]1OCc1cscn1)c1ccc(Cl)s1	i
COc1ccc(CNC(=O)c2cc3cn(C(C)C)cc3s2)cc1	i
O=C(Cn1ccn2nc(-c3ccccc3)c(CO)c2c1=O)Nc1ccc(Cl)cc1F	i
Cc1ccc(CSc2oc(-c3cccs3)nc2S(=O)(=O)c2ccccc2)cc1	i
